Results published in PubChem BioAssay (NCATS).
Records with an inconclusive call do not appear. A call without a number means that no potency is given here. Calls of active or inactive are those of the source. Calls come from the whole dose curve; as a rule, active = well fitted inhibition curve with a large enough effect; inconclusive = small, poorly fitted or top-dose-only effect; inactive = flat fitted curve, though single readings scatter.

Tested on: Zika virus NS2B-NS3 protease
Experiment: Primary screen GU AMC qHTS for Zika virus inhibitors (AID 1347154); note: nearly all actives have a fitted effect of over 70% in size
Details: Zika NS2B-NS3 unlinked protease, AMC fluorogenic substrate; series mostly up to 54.1 µM
How it was run: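 Unlinked Zika NS2B hydrophilic domain–NS3 protease complex at 25 nM in 10 mM Tris-HCl pH 8.0, 0.01% Tween 20, with an AMC peptide substrate. Fluorescence change (340/450 nm) over 15 min at room temperature, normalized to controls, fitted to 4-parameter Hill.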
Potency is the fitted concentration of half-maximal effect.

Row | SMILES | Potency
1 | CC(NCCC(c1ccccc1)c1ccccc1)c1ccccc1 (centres undefined) | inactive
2 | c1ccc2occc2c1 | inactive
3 | CC1(C)S[C@@H]2[C@H](NC(=O)C(c3ccccc3)S(=O)(=O)O)C(=O)N2[C@H]1C(=O)O (some centres undefined) | inactive
4 | Cc1coc2ccccc2c1=O | inactive
5 | O=C(O)c1[nH]n(-c2ccc(S(=O)(=O)O)cc2)c(=O)c1N=Nc1ccc(S(=O)(=O)O)cc1 | inactive
6 | Cc1c(F)cc2c(=O)c(C(=O)O)cn3c2c1CCC3C (centres undefined) | inactive
7 | CC(=O)N1CCN(c2ccc(O)cc2)CC1 | inactive
8 | CCOc1c(N2CCOCC2)cnn(C)c1=O | inactive
9 | CC(NN)c1ccccc1 (centres undefined) | inactive
10 | COc1cc(C(=O)NC2CCCNC2)cc(OC)c1OC (centres undefined) | inactive
11 | COc1cc2nc(Cl)nc(N)c2cc1OC | inactive
12 | Cc1cc2nc3ccc(=[N+](C)C)cc-3sc2cc1N | inactive
13 | COCCc1ccc(OCC2CO2)cc1 (centres undefined) | inactive
14 | O=C1OC2(c3ccccc31)c1cc(I)c(O)c(I)c1Oc1c2cc(I)c(O)c1I | 16.1 µM (active)
15 | CCCN(CCC)C(=O)C(CCC(=O)OCCCN1CCN(CCOC(=O)Cc2c(C)n(C(=O)c3ccc(Cl)cc3)c3ccc(OC)cc23)CC1)NC(=O)c1ccccc1 (centres undefined) | inactive
16 | CC(=O)OCC[N+](C)(C)C | inactive
17 | CN1CC[C@H](c2c(O)cc(O)c3c(=O)cc(-c4ccccc4Cl)oc23)[C@H](O)C1 | inactive
18 | CC(C)NCCCC1(C(N)=O)c2ccccc2-c2ccccc21 | inactive
19 | CN1C(=O)CC(C)(c2ccccc2)C1=O (centres undefined) | inactive
20 | COc1cc(NS(=O)(=O)c2ccc(N)cc2)nc(C)n1 | inactive

Row | SMILES | Potency
21 | CN(C)CCN1CCN(c2cccc(Cl)c2)C1=O | inactive
22 | CC(C)C(=O)Nc1cccc(C2CN3CCSC3=N2)c1 (centres undefined) | inactive
23 | C/C(=C1\CCOC(=O)S1)N(C=O)Cc1cnc(C)nc1N | inactive
24 | CC(=O)Nc1ccc(S(=O)(=O)Nc2cc(C)on2)cc1 | inactive
25 | CCCCCN(CCCOC)C(=O)C(CCC(=O)O)NC(=O)c1ccc(Cl)c(Cl)c1 (centres undefined) | inactive
26 | CC(C)(C)NCC(O)COc1ccccc1OCC1CCCO1 (centres undefined) | inactive
27 | O=C1CC(c2ccc(Cl)cc2)CC(=O)N1 | inactive
28 | CO/N=C(\C(=O)O)c1csc(NC(=O)CCl)n1 | inactive
29 | C/C(=N/NC(=O)c1ccncc1)C(=O)O | inactive
30 | CC(COc1ccccc1)NN (centres undefined) | inactive
31 | C1=CC2C3C=CC(C3)C2C1 (centres undefined) | inactive
32 | CN1[C@@H]2CC[C@H]1CC(NC(=O)n1c(=O)[nH]c3ccccc31)C2 (some centres undefined) | inactive
33 | Cc1ccc(C(C)OC(=O)C2(C)CCC(C(=O)O)C2(C)C)cc1 (centres undefined) | inactive
34 | COc1ccccc1OCC1CNC(=O)O1 (centres undefined) | inactive
35 | CO/N=C(/C(=O)N[C@@H]1C(=O)N2C(C(=O)OCOC(=O)C(C)(C)C)=C(C)CS[C@H]12)c1csc(N)n1 | inactive
36 | CCC(=O)Oc1ccc2c(c1)CC[C@@H]1[C@@H]2CC[C@@]2(C)[C@H]1C[C@@H](OC(=O)CC)[C@@H]2OC(=O)CC | inactive
37 | O=C(O)c1ccc(OCCN2CCCCC2)cc1 | inactive
38 | Cc1ccc(Cl)c(OCC(O)CNC(C)(C)C)c1 (centres undefined) | inactive
39 | O=C(O)Cn1cnnn1 | inactive
